{
  "source": "PubChem BioAssay (NCI)",
  "note": "Several values for one entry are separate records, joined by “and”; a condition that tells them apart may be missing. Equal entries are not always repeated. The panel holds about 79,000 compounds, 15% with a hit somewhere; the sample as a whole holds those more often. The source holds several records for some structures; these can differ, active in one and inactive in another. Activity calls are given as the source filed them. Cut-off read from the data, not from the text of the source: active = growth inhibition above about 70%; inactive = the rest.",
  "data": [
    {"assay": "NCI Yeast Anticancer Drug Screen. Data for the bub3 strain (AID 167)", "settings": "S. cerevisiae bub3 mutant strain, at 50.0 µM, stronger effect = higher value", "summary_of_the_method": "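Steps: expose the mutant yeast strain to compound; grow alongside vehicle-treated cultures; measure growth; express inhibition against the vehicle cultures.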", "values": [
      {"smiles": "COc1ccc(/C=C2\\CCc3ccccc3C2=O)cc1OC", "growth inhibition": "87.6% (active)"},
      {"smiles": "CC(C)c1ccc(O)c(=O)cc1", "growth inhibition": "92.7% (active) and 93.3% (active) and 92.8% (active)"},
      {"smiles": "O=Cc1ccccc1B(O)O", "growth inhibition": "99% (active)"},
      {"smiles": "CC(=O)CC[N+](C)(C)C", "growth inhibition": "-24.3% (inactive)"},
      {"smiles": "O=C(O)[C@H]1[C@@H](C2CCCCC2)O[C@@H](C2CCCCC2)O[C@H]1C(F)(F)F", "growth inhibition": "87.8% (active)"},
      {"smiles": "CN(NC(=O)/C(=C/C=C/c1ccccc1)NC(=O)c1ccccc1)C1=C(Cl)C(=O)[N+](c2ccccc2)=CC1", "growth inhibition": "70.4% (active)"},
      {"smiles": "CCCCOc1ccc(Nc2c3ccccc3nc3ccccc23)cc1", "growth inhibition": "86.8% (active)"},
      {"smiles": "N#C/C(=C1C=C/C(=N\\O)C(Cl)=C\\1)c1ccccc1", "growth inhibition": "72.7% (active)"},
      {"smiles": "COc1ccc(C(=O)OCCc2ccccc2)cc1", "growth inhibition": "56.5% (inactive)"},
      {"smiles": "Cc1c2ccncc2c(C)c2c1oc1ccccc12", "growth inhibition": "96.4% (active)"},
      {"smiles": "CCCC#CCOC(=O)c1cc([N+](=O)[O-])cc([N+](=O)[O-])c1", "growth inhibition": "99.8% (active)"},
      {"smiles": "Nc1nc(Nc2ccccc2)nc(Nc2ccccc2)n1", "growth inhibition": "91.5% (active)"},
      {"smiles": "COc1ccc(/C=C2\\S/C(=N/Nc3nc(-c4ccccc4)cs3)NC2=O)cc1OC", "growth inhibition": "98.3% (active)"},
      {"smiles": "CCCCCCCCCCCC[N+](C)(C)Cc1ccccc1", "note": "(tested in a mixture with another compound)", "growth inhibition": "99.8% (active) and 99.3% (active) and 98.3% (active)"},
      {"smiles": "CC(O)CN1C(=O)c2cccc3cc([N+](=O)[O-])cc(c23)C1=O", "note": "(stereo not drawn)", "growth inhibition": "39.4% (inactive)"},
      {"smiles": "Cc1cc(SC#N)ccc1O", "growth inhibition": "91.3% (active) and 88.4% (active) and 95% (active)"},
      {"smiles": "Cn1c(COc2ccc(/C=N/NC(=O)CCC(=O)N/N=C/c3ccc(OCc4c[n+]5ccccc5n4C)cc3)cc2)c[n+]2ccccc12", "growth inhibition": "18.9% (inactive)"},
      {"smiles": "COC1=C(N=[N+]=[N-])C(=O)c2ncccc2C1=O", "growth inhibition": "78% (active)"},
      {"smiles": "CCN(CC)c1ccc(N=Nc2cc(S(=O)(=O)O)ccc2O)c(O)c1", "growth inhibition": "50.9% (inactive)"},
      {"smiles": "O=C1C(C(O)(C(F)(F)F)C(F)(F)F)CCC1C(O)(C(F)(F)F)C(F)(F)F", "note": "(stereo not drawn)", "growth inhibition": "28.4% (inactive)"},
      {"smiles": "CN(C)CCNC(=O)c1cccc2nc3c(ccc4ccccc43)nc12", "growth inhibition": "24.1% (inactive)"},
      {"smiles": "O=S(=O)(CCC[C@H]1[C@@H](CCOCc2ccccc2)C2CCCN1O2)c1ccccc1", "note": "(stereo partly drawn)", "growth inhibition": "-12.1% (inactive)"},
      {"smiles": "CCC(C)/C(C)=N/NC(N)=O", "note": "(stereo not drawn)", "growth inhibition": "25% (inactive)"},
      {"smiles": "Nc1c([N+](=O)[O-])cc2c3c(cccc13)CC2", "growth inhibition": "21.4% (inactive)"},
      {"smiles": "CC1=Cc2ccc(C)cc2C(=O)C1=O", "growth inhibition": "99.3% (active)"},
      {"smiles": "C=Cc1c(C)c(O)cc2c1-c1ccc(O)c(C)c1CC2", "growth inhibition": "-43.2% (inactive)"},
      {"smiles": "NCC(O)CSCc1ccc(Cl)cc1", "note": "(stereo not drawn)", "growth inhibition": "74.1% (active)"},
      {"smiles": "C[n+]1c(-c2ccc(NC(=O)c3ccc(C(=O)Nc4ccc(-c5cn6ccccc6[n+]5C)cc4)cc3)cc2)cn2ccccc21", "growth inhibition": "57.6% (inactive)"},
      {"smiles": "Nc1ccccc1SSc1ccccc1N", "growth inhibition": "98.3% (active) and 99.1% (active)"},
      {"smiles": "CCCCCCCCCCCC[N+](C)(C)C", "growth inhibition": "57.2% (inactive) and 82.1% (active) and 97.2% (active)"},
      {"smiles": "CNC(=O)OCc1c(COC(=O)NC)c(C)n(-c2ccc(Cl)c(Cl)c2)c1C", "growth inhibition": "87% (active)"},
      {"smiles": "[O-]c1c2cc(-[n+]3c(-c4ccccc4)cc(-c4ccccc4)cc3-c3ccccc3)cc1COCCOCCOCCOCCOC2", "growth inhibition": "21.7% (inactive)"},
      {"smiles": "C[Si](C)(C)Cc1ccccc1C(=O)O", "growth inhibition": "97% (active)"}
    ]}
  ]
}
